Source: PubChem BioAssay AID1159580 (chemical genetic matrix, 2015)
The campaign covered roughly 5,500 compounds. About 2,000 (36%) were called active. Not shown: some 18% with an inconclusive outcome. No stated cut-off is given here; in the data, active means normalized growth mostly below about 0.91 (no sharp cut-off); inconclusive means no clear call, values can overlap the other calls; inactive means mostly above about 0.92. The list shows a part of the results.

Test: chemical genetic growth profiling, strain panel (AID 1159580);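 further: tested at 20 µM; growth read once vehicle control cultures reached saturation at 30 °C; 1 = growth at the plate median or of vehicle wells; lower values mean less growth of the strain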
Conditions: growth OD

Measured: normalized growth

O=c1cc(-c2cc(O)c(O)c(O)c2)oc2cc(O)cc(O)c12
active: S. cerevisiae deletion strains, locus YNL209W, strain ssb2, active compounds read low 0.875
inactive: S. cerevisiae deletion strains, locus YJR075W, strain HOC1, active compounds read low 1.02 | S. cerevisiae deletion strains, locus YKL009W, strain mrt4, active compounds read low 0.99 | S. cerevisiae deletion strains, locus YKL068W, active compounds read low 0.962 | S. cerevisiae deletion strains, locus YKL085W, strain MDH1 (second series), active compounds read low 0.996 | S. cerevisiae deletion strains, locus YKL085W, strain MDH1, active compounds read low 0.996 | S. cerevisiae deletion strains, locus YKL160W, strain elf1, active compounds read low 0.934 | S. cerevisiae deletion strains, locus YKL190W, strain CNB1, active compounds read low 0.992 | S. cerevisiae deletion strains, locus YKR001C, strain vps1, active compounds read low 0.986 | S. cerevisiae deletion strains, locus YKR026C, strain gcn3, active compounds read low 1.01 | S. cerevisiae deletion strains, locus YKR091W, strain srl3, active compounds read low 1.01 | S. cerevisiae deletion strains, locus YLL001W, strain dnm1, active compounds read low 0.961 | S. cerevisiae deletion strains, locus YLL026W, active compounds read low 1.01 | S. cerevisiae deletion strains, locus YLL041C, strain sdh2, active compounds read low 1 | S. cerevisiae deletion strains, locus YLR027C, strain aat2, active compounds read low 0.974 | S. cerevisiae deletion strains, locus YLR039C, strain RIC1, active compounds read low 0.966 | S. cerevisiae deletion strains, locus YLR058C, strain SHM2, active compounds read low 0.999 | S. cerevisiae deletion strains, locus YLR102C, strain apc9, active compounds read low 0.995 | S. cerevisiae deletion strains, locus YLR113W, strain HOG1, active compounds read low 0.998 | S. cerevisiae deletion strains, locus YLR221C, strain rsa3, active compounds read low 0.928 | S. cerevisiae deletion strains, locus YLR258W, strain gsy2, active compounds read low 0.967 | S. cerevisiae deletion strains, locus YLR262C, strain YPT6 (second series), active compounds read low 0.905 | S. cerevisiae deletion strains, locus YLR262C, strain YPT6, active compounds read low 1.05 | S. cerevisiae deletion strains, locus YLR268W, strain sec22, active compounds read low 0.976 | S. cerevisiae deletion strains, locus YLR320W, strain mms22, active compounds read low 0.897 | S. cerevisiae deletion strains, locus YLR330W, strain CHS5, active compounds read low 0.994 | S. cerevisiae deletion strains, locus YLR342W, strain FKS1 (second series), active compounds read low 0.986 | S. cerevisiae deletion strains, locus YLR342W, strain FKS1, active compounds read low 0.964 | S. cerevisiae deletion strains, locus YLR357W, strain rsc2, active compounds read low 0.856 | S. cerevisiae deletion strains, locus YLR370C, strain arc18, active compounds read low 0.924 | S. cerevisiae deletion strains, locus YLR371W, strain rom2, active compounds read low 0.985 | S. cerevisiae deletion strains, locus YLR384C, strain iki3, active compounds read low 0.993 | S. cerevisiae deletion strains, locus YLR418C, strain cdc73, active compounds read low 1.02 | S. cerevisiae deletion strains, locus YML016C, strain PPZ1, active compounds read low 0.994 | S. cerevisiae deletion strains, locus YML032C, strain rad52, active compounds read low 0.999 | S. cerevisiae deletion strains, locus YML120C, strain ndi1, active compounds read low 0.948 | S. cerevisiae deletion strains, locus YML124C, strain tub3, active compounds read low 0.998 | S. cerevisiae deletion strains, locus YMR058W, strain fet3, active compounds read low 0.941 | S. cerevisiae deletion strains, locus YMR078C, strain ctf18, active compounds read low 0.998 | S. cerevisiae deletion strains, locus YMR125W, strain sto1, active compounds read low 1.03 | S. cerevisiae deletion strains, locus YMR129W, active compounds read low 1.01 | S. cerevisiae deletion strains, locus YMR205C, strain PFK2, active compounds read low 0.961 | S. cerevisiae deletion strains, locus YMR223W, strain ubp8, active compounds read low 0.964 | S. cerevisiae deletion strains, locus YMR231W, strain pep5, active compounds read low 1 | S. cerevisiae deletion strains, locus YMR263W, strain SAP30, active compounds read low 0.999 | S. cerevisiae deletion strains, locus YMR307W, strain GAS1, active compounds read low 1.09 | S. cerevisiae deletion strains, locus YNL067W, strain RPL9B, active compounds read low 1.01 | S. cerevisiae deletion strains, locus YNL071W, strain lat1, active compounds read low 0.979 | S. cerevisiae deletion strains, locus YNL128W, strain TEP1, active compounds read low 0.953 | S. cerevisiae deletion strains, locus YNL183C, strain NPR1, active compounds read low 0.966 | S. cerevisiae deletion strains, locus YNL233W, strain BNI4, active compounds read low 1.01 | S. cerevisiae deletion strains, locus YNL248C, strain rpa49, active compounds read low 1.02 | S. cerevisiae deletion strains, locus YNL250W, strain rad50, active compounds read low 0.966 | S. cerevisiae deletion strains, locus YNL271C, strain bni1, active compounds read low 0.978 | S. cerevisiae deletion strains, locus YNL298W, strain CLA4, active compounds read low 0.985 | S. cerevisiae deletion strains, locus YNL307C, strain MCK1, active compounds read low 1.01 | S. cerevisiae deletion strains, locus YNL322C, strain KRE1 (second series), active compounds read low 0.991 | S. cerevisiae deletion strains, locus YNR049C, strain mso1, active compounds read low 1.01 | S. cerevisiae deletion strains, locus YNR052C, strain pop2, active compounds read low 0.999 | S. cerevisiae deletion strains, locus YOL006C, strain TOP1, active compounds read low 1.08 | S. cerevisiae deletion strains, locus YOL012C, strain htz1 0.547 | S. cerevisiae deletion strains, locus YOL147C, strain pex11, active compounds read low 1.01 | S. cerevisiae deletion strains, locus YOR001W, strain rrp6, active compounds read low 0.987 | S. cerevisiae deletion strains, locus YOR061W, strain CKA2, active compounds read low 0.997 | S. cerevisiae deletion strains, locus YOR069W, strain VPS5, active compounds read low 1 | S. cerevisiae deletion strains, locus YOR070C, strain gyp1, active compounds read low 0.962 | S. cerevisiae deletion strains, locus YOR080W, strain dia2, active compounds read low 0.993 | S. cerevisiae deletion strains, locus YOR083W, strain WHI5, active compounds read low 0.916 | S. cerevisiae deletion strains, locus YOR106W, strain vam3, active compounds read low 0.926 | S. cerevisiae deletion strains, locus YOR136W, strain idh2, active compounds read low 0.995 | S. cerevisiae deletion strains, locus YOR144C, strain elg1, active compounds read low 1.01 | S. cerevisiae deletion strains, locus YOR184W, strain ser1, active compounds read low 1.01 | S. cerevisiae deletion strains, locus YOR231W, strain MKK1, active compounds read low 1.04 | S. cerevisiae deletion strains, locus YOR265W, strain rbl2, active compounds read low 0.99 | S. cerevisiae deletion strains, locus YOR270C, strain vph1, active compounds read low 0.888 | S. cerevisiae deletion strains, locus YOR290C, strain snf2, active compounds read low 0.942 | S. cerevisiae deletion strains, locus YOR316C, strain cot1, active compounds read low 0.987 | S. cerevisiae deletion strains, locus YPL051W, strain arl3, active compounds read low 0.931 | S. cerevisiae deletion strains, locus YPL055C, strain LGE1, active compounds read low 1.03 | S. cerevisiae deletion strains, locus YPL078C, strain atp4, active compounds read low 0.98 | S. cerevisiae deletion strains, locus YPL106C, strain sse1, active compounds read low 0.929 | S. cerevisiae deletion strains, locus YPL240C, strain hsp82, active compounds read low 1.01 | S. cerevisiae deletion strains, locus YPL256C, strain CLN2, active compounds read low 1.06 | S. cerevisiae deletion strains, locus YPR119W, strain clb2, active compounds read low 1.01 | S. cerevisiae deletion strains, locus YPR141C, strain kar3, active compounds read low 0.971 | S. cerevisiae deletion strains, locus YPR163C, strain tif3, active compounds read low 0.988 | S. cerevisiae deletion strains, locus YPR167C, strain met16, active compounds read low 1.01 | S. cerevisiae deletion strains, strain wtn01, active compounds read low 1 | S. cerevisiae strains, strain wild type, active compounds read low 0.996
